# Results taken from PubChem BioAssay (EPA / NIEHS).
# Active and inactive are the calls of the source. How the source made its calls: active means hit-call score of the fitted dose curve at least 0.9, where 1 is the maximum; inactive means score below 0.9.
# How the values were obtained:
# Conditions in all cases: mRNA level, 48 h; actives raise or lower the signal
# [1] = read-out: Glutamate-cysteine ligase catalytic (GCLC), GCLC (gene 2729); assay: LTEA_HepaRG_GCLC: Life Technologies and Expression Analysis (LTEA) Assay for Glutamate-cysteine ligase catalytic (GCLC) using HepaRG (AID 2283498)
# Method in brief: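 Read-out is GCLC transcript level by Fluidigm-based TaqMan qRT-PCR, normalized to three housekeeping genes and fitted in both directions relative to 0.5% DMSO. Human HepaRG cells received chemicals for 48 h, up to 100 uM.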
# [2] = read-out: growth arrest and DNA damage 45 (GADD45G), GADD45G (gene 10912); assay: LTEA_HepaRG_GADD45G: Life Technologies and Expression Analysis (LTEA) Assay for growth arrest and DNA damage 45 (GADD45G) using HepaRG (AID 2283499)
# Method in brief: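 Differentiated human HepaRG cells in serum-free induction medium were exposed for 48 h to 8 half-log concentrations up to 100 uM in 0.5% DMSO, in duplicate. GADD45G mRNA was measured by TaqMan qRT-PCR, normalised to ACTB, GAPDH and POLR2A, and fitted bidirectionally against DMSO.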
# [3] = read-out: Glutamate-cysteine ligase regulatory (GCLM), GCLM (gene 2730); assay: LTEA_HepaRG_GCLM: Life Technologies and Expression Analysis (LTEA) Assay for Glutamate-cysteine ligase regulatory (GCLM) using HepaRG (AID 2283500)
# Method in brief: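 Differentiated HepaRG cells exposed 48 h in serum-free induction medium to eight half-log concentrations up to 100 uM (0.5% DMSO). GCLM mRNA by TaqMan qRT-PCR, normalized to ACTB, GAPDH and POLR2A; bidirectional fit versus DMSO.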
# [4] = read-out: Glutathione S-transferase M3 (GSTM3), GSTM3 (gene 2947); assay: LTEA_HepaRG_GSTM3: Life Technologies and Expression Analysis (LTEA) Assay for Glutathione S-transferase M3 (GSTM3) using HepaRG (AID 2283501)
# Method in brief: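 Differentiated HepaRG cells in serum-free induction medium were exposed in duplicate for 48 h to 8 half-log concentrations up to 100 uM in 0.5% DMSO. GSTM3 mRNA was measured by TaqMan qRT-PCR, normalized to ACTB/GAPDH/POLR2A, and fitted bidirectionally versus DMSO.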
# [5] = read-out: Heat shock 70 kDa protein 1 (HSPA1A), gene 3303; assay: LTEA_HepaRG_HSPA1A: Life Technologies and Expression Analysis (LTEA) Assay for Heat shock 70 kDa protein 1 (HSPA1A) using HepaRG (AID 2283502)
# Method in brief: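 Human HepaRG cells in serum-free induction medium were exposed in duplicate for 48 h to 8 half-log concentrations, highest 100 uM, in 0.5% DMSO. HSPA1A mRNA read by TaqMan qRT-PCR, normalized to ACTB, GAPDH, POLR2A, fitted bidirectionally against DMSO.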
# [6] = read-out: 3-Hydroxy-3-Methylglutaryl-CoA Synthase 2 (HMGCS2), HMGCS2 (gene 3158); assay: LTEA_HepaRG_HMGCS2: Life Technologies and Expression Analysis (LTEA) Assay for 3-Hydroxy-3-Methylglutaryl-CoA Synthase 2 (HMGCS2) using HepaRG (AID 2283504)
# Method in brief: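 Differentiated human HepaRG cells were exposed in duplicate for 48 h in serum-free induction medium to eight concentrations (top 100 uM, half-log steps, 0.5% DMSO). HMGCS2 mRNA was quantified by TaqMan qRT-PCR, normalised to ACTB, GAPDH and POLR2A, then fitted bidirectionally against DMSO.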
# HGF (gene 3082) = assay: LTEA_HepaRG_HGF: Life Technologies and Expression Analysis (LTEA) Assay for Hepatocyte Growth Facto (HGF) using HepaRG (AID 2283505)
# Method in brief: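 Differentiated human HepaRG cells in serum-free induction medium were exposed in duplicate for 48 h to eight concentrations (top 100 uM, half-log steps, 0.5% DMSO). HGF mRNA was quantified by qRT-PCR, normalized to ACTB, GAPDH and POLR2A.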
# [7] = read-out: Insulin-like growth factor-binding protein 1 (IGFBP1), IGFBP1 (gene 3484); assay: LTEA_HepaRG_IGFBP1: Life Technologies and Expression Analysis (LTEA) Assay for Insulin-like growth factor-binding protein 1 (IGFBP1) using HepaRG (AID 2283508)
# Method in brief: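 Differentiated human HepaRG cells in serum-free induction medium were exposed in duplicate for 48 h to eight concentrations, top 100 uM with half-log dilutions, in 0.5% DMSO. Transcript levels came from qRT-PCR normalised to ACTB, GAPDH and POLR2A, fitted bidirectionally against DMSO.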
# [8] = read-out: Interleukin 6 (IL6), IL6 (gene 3569); assay: LTEA_HepaRG_IL6: Life Technologies and Expression Analysis (LTEA) Assay for Interleukin 6 (IL6) using HepaRG (AID 2283509)
# Method in brief: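 HepaRG, ~100,000 cells/well, 48 h pre-culture; serum-free induction medium; cmpd 8-pt half-log from 100 uM, 0.5% DMSO, duplicate, 48 h. Lysis in RLT, TaqMan qRT-PCR; gain or loss vs DMSO.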
# [9] = read-out: Interleukin 6 Receptor (IL6R), IL6R (gene 3570); assay: LTEA_HepaRG_IL6R: Life Technologies and Expression Analysis (LTEA) Assay for Interleukin 6 Receptor (IL6R) using HepaRG (AID 2283510)
# Method in brief: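 Differentiated HepaRG cells, plated 48 h, then exposed in duplicate for 48 h in serum-free induction medium to 8 half-log concentrations (top 100 uM, 0.5% DMSO). IL6R mRNA measured by TaqMan qRT-PCR, normalized to ACTB/GAPDH/POLR2A; bidirectional fit vs DMSO.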
# [10] = read-out: Potassium channel subfamily K member 1 (KCNK1), KCNK1 (gene 3775); assay: LTEA_HepaRG_KCNK1: Life Technologies and Expression Analysis (LTEA) Assay for Potassium channel subfamily K member 1 (KCNK1) using HepaRG (AID 2283511)
# Method in brief: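 Gain or loss of KCNK1 mRNA is the read-out, quantified by qRT-PCR against three housekeeping genes after 48 h chemical treatment of human HepaRG liver cells. Concentrations ran from 100 uM downward in half-log steps, vehicle 0.5% DMSO.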
# [11] = read-out: Keratin 19 (KRT19), KRT19 (gene 3880); assay: LTEA_HepaRG_KRT19: Life Technologies and Expression Analysis (LTEA) Assay for Keratin 19 (KRT19) using HepaRG (AID 2283512)
# Method in brief: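 Differentiated human HepaRG cells, plated 48 h, were exposed in duplicate for 48 h in serum-free induction medium to eight half-log concentrations up to 100 uM in 0.5% DMSO. KRT19 mRNA was quantified by qRT-PCR, normalized to ACTB, GAPDH and POLR2A, and fitted bidirectionally versus DMSO.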
# [12] = read-out: JUN Transcription Factor, JUN (gene 3725); assay: LTEA_HepaRG_JUN: Life Technologies and Expression Analysis (LTEA) Assay for JUN Transcription Factor using HepaRG (AID 2283513)
# Method in brief: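 HepaRG cells, 48 h post-plating, exposed 48 h in serum-free induction medium to 8-point half-log series (top 100 uM, 0.5% DMSO), duplicate; mRNA by qRT-PCR (TaqMan, Fluidigm), normalized to ACTB/GAPDH/POLR2A; bidirectional fit vs DMSO.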
# [13] = read-out: Lipase C (LIPC), LIPC (gene 3990); assay: LTEA_HepaRG_LIPC: Life Technologies and Expression Analysis (LTEA) Assay for Lipase C (LIPC) using HepaRG (AID 2283514)
# Method in brief: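 Read-out is LIPC transcript level by TaqMan qRT-PCR, normalized to three housekeeping genes, after 48 h chemical treatment of human HepaRG liver cells. Curves span eight concentrations topping at 100 uM; activity in either direction scored relative to 0.5% DMSO.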
# [14] = read-out: Lipoprotein lipase (LPL), LPL (gene 4023); assay: LTEA_HepaRG_LPL: Life Technologies and Expression Analysis (LTEA) Assay for Lipoprotein lipase (LPL) using HepaRG (AID 2283515)
# Method in brief: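 Read-out is LPL transcript level by qRT-PCR, normalized to three housekeeping genes and fitted bidirectionally against the DMSO control. Human HepaRG cells received chemicals for 48 h at up to 100 uM.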
# [15] = read-out: MicroRNA 122 (MIR122), gene 406906; assay: LTEA_HepaRG_MIR122: Life Technologies and Expression Analysis (LTEA) Assay for MicroRNA 122 (MIR122) using HepaRG (AID 2283516); further: the transcript read is the microRNA miR-122
# Method in brief: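 Differentiated human HepaRG cells in serum-free induction medium exposed 48 h to 8 half-log concentrations from 100 uM in 0.5% DMSO, duplicate. MIR122 quantified by Fluidigm TaqMan qRT-PCR, normalised to ACTB, GAPDH, POLR2A; fold change fitted bidirectionally versus DMSO.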
# [16] = read-out: matrix metalloproteinase-10 (MMP10), MMP10 (gene 4319); assay: LTEA_HepaRG_MMP10: Life Technologies and Expression Analysis (LTEA) Assay for matrix metalloproteinase-10 (MMP10) using HepaRG (AID 2283517)
# Method in brief: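 Gain or loss of MMP10 mRNA is fitted relative to the 0.5% DMSO vehicle. The human hepatic line HepaRG receives a 48-hour serum-free exposure, in duplicate, with a maximum concentration of 100 uM.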
# [17] = read-out: Intercellular Adhesion Molecule 1 (ICAM1), ICAM1 (gene 3383); assay: LTEA_HepaRG_ICAM1: Life Technologies and Expression Analysis (LTEA) Assay for Intercellular Adhesion Molecule 1 (ICAM1) using HepaRG (AID 2283507)
# Method in brief: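 Differentiated HepaRG cells in serum-free induction medium were exposed in duplicate for 48 h to eight half-log concentrations up to 100 uM in 0.5% DMSO. Transcript levels were measured by qRT-PCR normalized to ACTB, GAPDH and POLR2A; bidirectional fits relative to DMSO.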
SMILES,outcome [1],outcome [2],outcome [3],outcome [4],outcome [5],outcome [6],outcome (HGF (gene 3082)),outcome [7],outcome [8],outcome [9],outcome [10],outcome [11],outcome [12],outcome [13],outcome [14],outcome [15],outcome [16],outcome [17],AC50 [6]
CN1CCC[C@H]1c1cccnc1,inactive,inactive,inactive,inactive,inactive,inactive,inactive,inactive,inactive,inactive,inactive,inactive,inactive,inactive,inactive,inactive,inactive,–,–
C#C[C@]1(O)CC[C@H]2[C@@H]3CCC4=CC(=O)CC[C@@H]4[C@H]3CC[C@@]21C,inactive,inactive,inactive,inactive,inactive,inactive,–,inactive,inactive,inactive,inactive,inactive,inactive,inactive,inactive,inactive,inactive,–,–
O=C(OCCOCCOC(=O)c1ccccc1)c1ccccc1,inactive,inactive,inactive,inactive,inactive,inactive,inactive,inactive,inactive,inactive,inactive,inactive,inactive,inactive,inactive,inactive,inactive,–,–
COc1ccc([N+](=O)[O-])cc1N,inactive,inactive,inactive,inactive,inactive,inactive,inactive,inactive,inactive,inactive,inactive,inactive,inactive,inactive,inactive,inactive,inactive,inactive,–
CC(C)(C)c1cc(C(C)(C)C)c(O)c(C(C)(C)C)c1,inactive,inactive,inactive,inactive,inactive,–,inactive,inactive,inactive,inactive,inactive,inactive,–,inactive,inactive,inactive,inactive,inactive,21 µM (active)
